An excerpt weighted towards active compounds, which were near 8% of everything screened.
MCF10A rereplic = A quantitative high throughput screen for small molecules that induce DNA re-replication in MCF 10a normal breast cells; Potency, µM (series often up to 46.1 µM), inactives show at the top dose activity, positive = re-replication, hits mostly activators; AID 624296, 2012; 350,000 tested, 2.9% active; MCF 10A DNA re-replication, Hoechst nuclear intensity, 48 h; note: % of control where 0% means no effect; nearly all actives have a fitted effect of over 50% in size
KB-V1 cytotox = qHTS assay for MDR1-selective chemotherapeutics: Primary screen using the drug-selected MDR subline cells KB-V1 | KB-V1 MDR cells viability, CellTiter-Glo, 72 h | Potency, µM (titrated, usually from 46.1 µM), most hits filed as cytotoxic | 400,000 tested, 3.4% active | AID 1347076, 2019; note: % is set by controls: 0 for no effect and ±100 for the full control effect; nearly all actives have a fitted effect of over 60% in size
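Drug-selected KB-V1 cells, grown in DMEM lacking phenol red with 10% FBS, receive compound titrations; after three days at 37 degrees C, surviving cell ATP is quantified by CellTiter-Glo luminescence and responses normalized and curve-fitted.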
HT1080 IDH1KD tx = qHTS for induction of synthetic lethality in tumor cells producing 2HG: qHTS for the HT-1080-IDH1KD cell line. Potency, µM (doses to about 46.1 µM), for the others: top-dose activity, negative = toxicity, hits mostly cytotoxic. HT-1080 IDH1 knockdown viability, ATP luminescence, 48 h. AID 686971, 2013. 360,000 tested, 2% active;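 note: 0% = DMSO wells and -100% = cell-free medium wells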
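Viability of IDH1-knockdown HT-1080 fibrosarcoma cells was assessed by CellTiter-Glo after 48 h at 37 °C with titrated compound; concentration-effect curves were classified by fit quality and response size.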
SW480 rerep = A quantitative high throughput screen for small molecules that induce DNA re-replication in SW480 colon adenocarcinoma cells; SW480 DNA re-replication, Hoechst DNA content imaging, 48 h; Potency, µM (top dose mostly 46.1 µM), inactives show top-dose re-replication activation, hits mostly activators; 340,000 tested, 1.8% active; AID 624297, 2012; note: % of control where 0% means no effect; nearly all actives have a fitted effect of over 55% in size
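Per well, 250 cells were exposed to pinned compound for 48 hr. Nuclear DNA was visualised with Hoechst (40 min, 37 C) and total object intensity recorded by fluorescence scanning.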
KB-3-1 cytotox = qHTS assay for MDR1-selective chemotherapeutics: Primary screen using the parental adenocarcinoma cell KB-3-1 | KB-3-1 viability, CellTiter-Glo ATP luminescence, 72 h | Potency, µM (titrated, usually from 46.1 µM), actives largely listed as cytotoxic | 400,000 tested, 1.4% active | AID 1347075, 2019; note: % is set by controls: 0 for no effect and ±100 for the full control effect; nearly all actives have a fitted effect of over 60% in size
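Parental KB-3-1 adenocarcinoma cells in phenol-red-free DMEM with 10% FBS were pin-treated with compounds at several concentrations, incubated 72 h at 37 °C, and viability read by CellTiter-Glo luminescence; concentration-effect curves were fitted after normalization.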
HT1080NT lethal = qHTS for induction of synthetic lethality in tumor cells producing 2HG: qHTS for the HT-1080-NT fibrosarcoma cell line; HT-1080-NT fibrosarcoma viability, CellTiter-Glo ATP luminescence, 48 h; Potency, µM (series often up to 46.1 µM), for inactives: at the top dose activity, negative = less viability, hits mostly cytotoxic; 360,000 tested, 1.6% active;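 note: NT is the 2HG producing partner of a matched IDH1 knockdown line; 0% = DMSO-treated cells and -100% = media-only wells without cells; nearly all actives have a fitted effect of over 55% in size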
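Viability by CellTiter-Glo luminescence after 48 h compound exposure at 37C of HT-1080-NT cells (750/well, RPMI, 5% FBS). % activity scaled between DMSO wells and medium-only wells, then curve-fitted and categorized by curve class.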
* = called active by the depositor; ! = repeats disagree; [ ] = dose if it differs, or a comment. Calls come from the whole dose curve; as a rule, active = well fitted curve in the direction sought with a large enough effect; inconclusive = small, poorly fitted or top-dose-only effect, or another doubt; inactive = no such curve, though single readings can be large; an effect the other way counts as inactive or inconclusive. Potency is the fitted concentration of half-maximal effect.

Screening OCC(CO)(CO)N=Cc1c(O)ccc2ccccc12 returned MCF10A rereplic 8.2µM*, KB-V1 cytotox inconclusive, HT1080 IDH1KD tx inconclusive, SW480 rerep -0.3%, KB-3-1 cytotox inactive and HT1080NT lethal inconclusive.
For Cc1c(C)c2ccc(OCC(=O)N(C)C)c(C)c2oc1=O the results were MCF10A rereplic -12.0%, KB-V1 cytotox inactive, HT1080 IDH1KD tx 18.1%, SW480 rerep 0.9%[9.22 µM], KB-3-1 cytotox inactive and HT1080NT lethal 13.9%.
For CC1CN(C(=O)c2cc(S(=O)(=O)N3CCCC3)ccc2Cl)CC(C)O1 (stereo not drawn) the results were MCF10A rereplic 5.3%, KB-V1 cytotox inactive, HT1080 IDH1KD tx 17.3%, SW480 rerep -4.4%, KB-3-1 cytotox inactive and HT1080NT lethal 23.2%.
COc1ccc(C(=O)/C(C#N)=N/Nc2ccc([N+](=O)[O-])cc2)cc1 was read as MCF10A rereplic inconclusive, KB-V1 cytotox 8.2µM*, HT1080 IDH1KD tx 5.8µM*, SW480 rerep inconclusive, KB-3-1 cytotox 2.31µM* and HT1080NT lethal inconclusive.
For CCN(Cc1ccc(OC)c(COC)c1)CC1CCCN(CCc2cccc(OC)c2)C1 (stereo not drawn) the results were MCF10A rereplic 14.9%, KB-V1 cytotox inactive, HT1080 IDH1KD tx -28.5%, SW480 rerep 9.0%, KB-3-1 cytotox inactive and HT1080NT lethal -27.9%.
`COc1cc(-c2nnc3sc(C4CCCCC4)nn23)cc(OC)c1OC` gave MCF10A rereplic 20.6µM*, KB-V1 cytotox 18.4µM*, HT1080 IDH1KD tx -23.5%, SW480 rerep -7.0%, KB-3-1 cytotox inconclusive and HT1080NT lethal -7.8%.
COc1ccc(-n2sc3c(c2=S)-c2cc(OC)ccc2NC3(C)C)cc1 was read as MCF10A rereplic 18.4%, KB-V1 cytotox inactive, HT1080 IDH1KD tx inconclusive, SW480 rerep 19.3%, KB-3-1 cytotox inactive and HT1080NT lethal inconclusive.
CCCCCCCCN1[C@@H](CC(=O)OC)c2cc(F)ccc2S1(=O)=O was read as MCF10A rereplic 7.8%, KB-V1 cytotox inconclusive, HT1080 IDH1KD tx -2.6%, SW480 rerep 4.6%, KB-3-1 cytotox inactive and HT1080NT lethal 6.5%.
For CCCc1cc(C(=O)Nc2cc(C)ccc2O)no1 the results were MCF10A rereplic 5.8%, KB-V1 cytotox inactive, HT1080 IDH1KD tx -14.9%, SW480 rerep 0.9%, KB-3-1 cytotox inactive and HT1080NT lethal -1.8%.
For O=C(CN1C(=O)S/C(=C\c2cccc(Cl)c2)C1=O)NC1C=CS(=O)(=O)C1 (stereo not drawn) the results were MCF10A rereplic 9.2µM*, KB-V1 cytotox inactive, HT1080 IDH1KD tx 6.3%, SW480 rerep inconclusive, KB-3-1 cytotox inconclusive and HT1080NT lethal -0.7%.
Screening Nc1ccc2nn(-c3ccc(F)cc3)nc2c1 returned MCF10A rereplic 18.4µM*, KB-V1 cytotox inactive, HT1080 IDH1KD tx 3.1%, SW480 rerep inconclusive, KB-3-1 cytotox inactive and HT1080NT lethal 2.1%.
`CCOc1ccc(NC(=O)[C@@H]2CCCN2C(=O)c2cccs2)cc1S(=O)(=O)N1CCCCC1` gave MCF10A rereplic -1.0%, KB-V1 cytotox 9.2µM*, HT1080 IDH1KD tx 15.9%, SW480 rerep 7.7%, KB-3-1 cytotox inactive and HT1080NT lethal 2.0%.
`C=CCOc1ccccc1CNc1ccc2c(c1)OCCO2` gave MCF10A rereplic 3.6%, KB-V1 cytotox inactive, HT1080 IDH1KD tx inconclusive, SW480 rerep 24.3%, KB-3-1 cytotox inactive and HT1080NT lethal inconclusive.
Cc1cc(C)c(OCC(=O)Nc2nc3ccccc3[nH]2)c(C)c1 was read as MCF10A rereplic 0.82µM*, KB-V1 cytotox inactive, HT1080 IDH1KD tx 2.0%, SW480 rerep -28.9%, KB-3-1 cytotox inactive and HT1080NT lethal 0.7%.
`Cc1nc2cc(-c3ccc(Cl)cc3)nn2c(C)c1CCC(=O)NCc1ccco1` gave MCF10A rereplic -0.2%, KB-V1 cytotox inactive, HT1080 IDH1KD tx -7.9%, SW480 rerep inconclusive, KB-3-1 cytotox inconclusive and HT1080NT lethal -4.6%.
For CC(C)(C)CC(=O)Nc1cccc(-c2cn3cccnc3n2)c1 the results were MCF10A rereplic 13.5%, KB-V1 cytotox inactive, HT1080 IDH1KD tx 10.1%, SW480 rerep -5.8%, KB-3-1 cytotox inactive and HT1080NT lethal 11.7%.
CCSc1nnc(NC(=O)NC(CC)(C(F)(F)F)C(F)(F)F)s1 was read as MCF10A rereplic inconclusive, KB-V1 cytotox inactive, HT1080 IDH1KD tx inconclusive, SW480 rerep 21.4%, KB-3-1 cytotox inconclusive and HT1080NT lethal 18.4µM*.
For COC(=O)/C(=C\Nc1ccc(Cl)cc1Cl)NC(=O)c1ccc(OC)cc1 the results were MCF10A rereplic 18.4µM*, KB-V1 cytotox 4.11µM*, HT1080 IDH1KD tx 1.64µM*, SW480 rerep 6.51µM*, KB-3-1 cytotox 5.8µM* and HT1080NT lethal 3.26µM*.
For Cc1ccc(Cl)cc1N1CCN(S(=O)(=O)c2ccc3[nH]c(=O)ccc3c2)CC1 the results were MCF10A rereplic 23.1µM*, KB-V1 cytotox inactive, HT1080 IDH1KD tx inconclusive, SW480 rerep 1.1%, KB-3-1 cytotox inactive and HT1080NT lethal inconclusive.
CCOC(=O)N(C)c1c(CC)nc2c(OCc3cccc(Cl)c3)cccn12 was read as KB-V1 cytotox inactive, HT1080 IDH1KD tx -27.1%, KB-3-1 cytotox inactive and HT1080NT lethal -22.2%.
For COc1cc(Cn2c3ccc(NC(=O)CCc4ccccc4)cc3c(=O)n2C)ccc1F the results were KB-V1 cytotox 5.8µM*, HT1080 IDH1KD tx inconclusive, KB-3-1 cytotox 9.2µM* and HT1080NT lethal inconclusive.
For CCN(CC(=O)NCc1ccc(Cl)cc1)C(=O)C(C)Sc1ccccc1 (stereo not drawn) the results were MCF10A rereplic -0.4%, HT1080 IDH1KD tx 3.2%, SW480 rerep 3.6% and HT1080NT lethal 3.9%.
Screening O=C(c1ccc(F)cc1F)N1CCN(S(=O)(=O)c2ccc3c(c2)OCCO3)CC1 returned MCF10A rereplic 4.8%, KB-V1 cytotox 16.4µM*, HT1080 IDH1KD tx 5.2%, SW480 rerep 4.0%, KB-3-1 cytotox inconclusive and HT1080NT lethal 0.2%.
Cc1cc(-c2nn3c(-c4ccccc4)nnc3s2)c2ccccc2n1 was read as MCF10A rereplic -1.7%, KB-V1 cytotox 1.03µM*, HT1080 IDH1KD tx -17.3%, SW480 rerep 7.9%, KB-3-1 cytotox inconclusive and HT1080NT lethal -2.1%.

Source: PubChem BioAssay (National Center for Advancing Translational Sciences (NCATS))
